target: T1, Tyrosine-protein kinase Tec (Homo sapiens) (UniProt P42680); settings: at 1 µM
T1 sequence (whole entry): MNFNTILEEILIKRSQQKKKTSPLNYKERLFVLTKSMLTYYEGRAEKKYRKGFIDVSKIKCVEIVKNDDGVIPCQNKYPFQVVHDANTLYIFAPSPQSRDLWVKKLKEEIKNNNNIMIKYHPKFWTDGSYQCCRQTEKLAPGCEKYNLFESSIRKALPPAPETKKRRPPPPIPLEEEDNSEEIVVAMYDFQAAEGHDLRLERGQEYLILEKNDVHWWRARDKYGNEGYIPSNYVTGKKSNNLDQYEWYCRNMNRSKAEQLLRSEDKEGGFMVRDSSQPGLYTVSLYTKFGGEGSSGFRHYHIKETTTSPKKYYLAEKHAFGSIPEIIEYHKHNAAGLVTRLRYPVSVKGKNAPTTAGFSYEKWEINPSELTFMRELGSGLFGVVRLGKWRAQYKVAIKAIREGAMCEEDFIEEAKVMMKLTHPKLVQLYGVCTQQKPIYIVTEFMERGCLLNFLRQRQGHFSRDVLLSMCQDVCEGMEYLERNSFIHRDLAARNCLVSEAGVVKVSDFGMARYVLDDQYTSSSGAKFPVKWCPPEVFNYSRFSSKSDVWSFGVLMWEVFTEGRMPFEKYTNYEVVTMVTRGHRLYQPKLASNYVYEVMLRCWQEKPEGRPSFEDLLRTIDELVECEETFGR
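Further: each value is the mean of the inhibition measurements.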

SMILES | inhibition [%]
COc1cc2ncnc(Nc3ccc(C)c(O)c3)c2cc1OC | 36.6
Cc1cc(-c2ccccn2)cc(C)c1/C=C/c1cncc(-c2nn[nH]n2)c1 | 12.4
CC(C)c1ccc2c(c1)NC(=O)/C2=N/Nc1ccc(S(N)(=O)=O)cc1 | 3.98
CCn1c(-c2nonc2N)nc2ccc(F)cc21 | 3.97
CN(c1ccc(NC(=O)Nc2ccc(OC(F)(F)F)cc2)cc1)c1ccnc(Nc2cccc(S(N)(=O)=O)c2)n1 | 7.04
c1ccc(Nc2ncc(-c3ccccc3)o2)cc1 | 8.61
CCOc1nccc2c1nc(-c1nonc1N)n2CC | 5.87
COc1cccc(-n2ncc3c(N/N=C/c4ccc(S(C)(=O)=O)cc4)ncnc32)c1 | 10.4
Cc1ccc2c(-c3ccnc(Nc4cccc(C(F)(F)F)c4)n3)c(-c3ccccc3)nn2n1 | 38.3
NS(=O)(=O)c1cccc(Nc2cc(-c3ccc(F)cc3)n[nH]2)c1 | 6.08
CCCN1CCCC(c2ccc(Nc3nc(Nc4cc(F)ccc4C(N)=O)c4cc[nH]c4n3)c(OC)c2)C1 (centres undefined) | 9.82
c1ccc(Cc2nc3ccc(Nc4ncnc5ccccc45)cc3[nH]2)cc1 | 8.08
CN1CCN(C(=O)c2ccc(NC(=O)Nc3ccc(N(C)c4ccnc(Nc5ccc(CS(C)(=O)=O)cc5)n4)cc3)cc2)CC1 | 37.1
N#Cc1cccc(Nc2nccc(-c3cnn4ncccc34)n2)c1 | 39.3
Nc1nccc(-c2c(-c3ccc(F)cc3)ncn2CCCN2CCOCC2)n1 | 3.98
COc1cc(/C=N/Nc2ncnc3c2cnn3C(C)C)ccc1O | 13.6
O=C(Nc1ccc(Oc2ccc3[nH]c(NC(=O)c4ccco4)nc3c2)cc1)Nc1cc(C(F)(F)F)ccc1F | 0.35

SMILES | inhibition [%]
Cc1ccc(Nc2ccnc(Nc3cccc(C(N)=O)c3)n2)cc1O | 57.1
COC(=O)c1cncc(/C=C/c2c(C)cc(O)cc2C)c1 | 20.5
Cc1cc(O)cc(C)c1/C=C/c1cncc(C(=O)N(C)C)c1 | 5.03
NC(=O)c1cccc(Nc2nccc(Nc3cccc(F)c3)n2)c1 | 34.3
COc1cc2ncnc(Nc3ccc4c(cnn4Cc4ccccc4)c3)c2cc1OC | 17.7
CCn1c(-c2nonc2N)nc2c(C#CC(C)(C)O)nc(OCCNC)cc21 | 3.22
Nc1nccc(C#Cc2cncnc2Nc2ccc(OCc3cccc(F)c3)c(Cl)c2)n1 | 13.6
COC(=O)Nc1nc2cc(Oc3ccc(NC(=O)Nc4cccc(Br)c4)cc3)ccc2[nH]1 | 3.43
O=C1Nc2ccccc2/C1=C/Nc1ccc2[nH]c(=O)[nH]c2c1 | 13.8
NS(=O)(=O)c1ccc(Nc2cc(-c3cccc(O)c3)n[nH]2)cc1 | 5.56
COc1cc2ncn(-c3cc(OCc4ccccc4S(C)(=O)=O)c(C#N)s3)c2cc1OC | 35.5
CC(C)c1ccc(Nc2nccc(-c3cnn4ncccc34)n2)cc1 | 7.14
NS(=O)(=O)c1ccc(N/N=C2\C(=O)Nc3ccc(Cl)cc32)cc1 | 6.14
FC(F)(F)c1ccc(-c2nn3ncccc3c2-c2ccnc(Nc3ccc4c(c3)OCCO4)n2)cc1 | 5.21
Nc1ccc(C#Cc2cncnc2Nc2ccc(OCc3cccc(F)c3)c(Cl)c2)cc1 | 3.77
Cc1ccc(O)cc1Nc1ccnc2ccc(S(C)(=O)=O)cc12 | 82.7
NS(=O)(=O)c1ccc(NC=C2C(=O)Nc3ccc4ncsc4c32)cc1 | 22.4

— ChEMBL document CHEMBL1961873, “Compounds: GSK PKIS; Assays: Nanosyn kinase panel” (2012)
